What all share (test): Cytotoxic Profiling of Annotated Libraries Using Quantitative High-Throughput Screening (AID 1296008); also: nearly all actives have a fitted effect of over 60% in size
Details in all cases: Five cell lines viability, CellTiter-Glo ATP luminescence, 48-72 h; max response: active compounds read low
Background: In ATP-based viability assays light output follows the ATP content of the culture.

One assay concerns CRL-7250. An outline of the steps:
(§1)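 Cytotoxicity was measured as CellTiter-Glo ATP luminescence, read after 10 min at room temperature. Compound treatment of the cells lasted 48 or 72 hr at 37 degrees Celsius in a qHTS format.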

The subject of the next assay is HEK293. In short, it runs like this:
as §1

Another assay concerns HaCat. In short, it runs like this: as §1
Another assay relates to KB-3-1. In short, it runs like this: as §1
The next assay has as its system NIH3T3. An outline of the steps: as §1

Structures are written as SMILES. Where “and” joins values, the source holds several entries; their conditions need not be identical. Equal values may be shown once. Records with an inconclusive call do not appear. Values without a mark were called inactive. Calls of active or inactive are those of the source. Calls follow the shape of the dose curve; as a rule, active = well fitted inhibition curve with a large enough effect; inconclusive = small, poorly fitted or top-dose-only effect; inactive = flat fitted curve, though single readings scatter. Where a SMILES comes first, the peptide text is derived from it.
% is scaled to controls: 0 for no effect and ±100 for the full control effect; potency is read from the fitted curve at half-maximal effect.

Take `O=C(O)c1cnn(-c2nc3cc(OC(F)(F)F)c(Cl)cc3[nH]2)c1`: the max response with CRL-7250 is -25.2%; in the assay with HaCat, 3.71%; in the assay with KB-3-1, 4.77%. For the same compound, the outcome with HEK293 and in the assay with NIH3T3 was inactive.

As to `COc1cc(CCc2ccccc2)c(C(=O)O)c2c1CC(C(C)(C)O)O2` (stereo not given), the call in the assay on CRL-7250, with HEK293, with HaCat, with KB-3-1 and in the assay with NIH3T3 was inactive.

For the compound `CC1=CC(=O)C2C(C)(C)CCCC2(C)C12CCC1(COC(=O)C1)O2` (stereo not given), the max response in the assay on CRL-7250 was -1.45%; in the assay on KB-3-1, 5.32%; in the assay with NIH3T3 it was -3.33%. In addition, the outcome with HEK293 and in the assay with HaCat was inactive.

On to `C[C@@H]1O[C@@H](O[C@H]2[C@H](O[C@H]3CO[C@@H](O[C@H]4CC[C@@]5(C)C(CC[C@]6(C)C5CC[C@]57OC[C@@]8(CC[C@](C)(CO)CC85)[C@H](O)C[C@]76C)C4(C)C)[C@H](O[C@@H]4O[C@H](CO)[C@@H](O)[C@H](O)[C@H]4O)[C@H]3O)O[C@H](CO)[C@@H](O)[C@@H]2O)[C@H](O)[C@H](O)[C@H]1O` (stereo not given in full), for which the max response in the assay on CRL-7250 is -17.3%; in the assay with HaCat, -3.02%; in the assay on KB-3-1 it was 5.69%; in the assay on NIH3T3, 2.44%. The compound was classed as inactive with HEK293.

In the case of `CC1NC(=O)CNC(=O)C(C(C)C)NC(=O)C2CCCN2C(=O)C(C(C)C)NC(=O)C(Cc2c[nH]c3ccccc23)NC1=O` (stereo not given) (cyclo(GAWVPV); configuration not given here), the outcome in the assay with CRL-7250, in the assay with HEK293, in the assay with HaCat, in the assay on KB-3-1 and in the assay on NIH3T3 was inactive.

For `COC1CC(=O)CCC(C)OC(=O)CC1O` (stereo not given), the values for the max response in the assay with CRL-7250, with HaCat and with NIH3T3 were -4.48%, 1.84% and 4.21%, respectively. Moreover, the result in the assay with HEK293 and in the assay on KB-3-1 was inactive.

Regarding `CC(=O)OCC(=O)O[C@@H]1[C@H]2[C@@H](OC(=O)c3ccccc3)[C@@H](C)C[C@]2(O)[C@H](OC(C)=O)C2(C)[C@H]3CC(C)(C)C(=O)[C@@H]3CC1(OC(C)=O)[C@@H]2OC(C)=O` (stereo not given in full), the max response with CRL-7250 was -0.187%; with KB-3-1 it was 9.67%. Further, the result in the assay on HEK293, in the assay with HaCat and in the assay with NIH3T3 was inactive.

Regarding `CNC(=O)[C@H]1O[C@@H](n2cnc3c(NCc4ccc(N)c(I)c4)ncnc32)[C@H](O)[C@@H]1O`, the max response is -3.43% in the assay on CRL-7250, -7.91% in the assay on HaCat and -0.967% with NIH3T3. Moreover, the compound was classed as inactive in the assay with HEK293 and in the assay on KB-3-1.

Regarding `O=C(/C=C/c1c(C(=O)O)[nH]c2cc(Cl)cc(Cl)c12)Nc1ccccc1`, the max response in the assay with CRL-7250 is -11.7%. In addition, the compound was called inactive in the assay with HEK293, in the assay with HaCat, in the assay on KB-3-1 and with NIH3T3.

Consider `COc1ccc(/C=C/C(=O)O[C@@H]2[C@@H](O)[C@H](C)O[C@@H](OC3C4C=COC(O[C@@H]5O[C@H](CO)[C@@H](O)[C@H](O)[C@H]5O)C4C4(CO)OC34)[C@@H]2O)cc1OC` (stereo not given in full), for which the max response is 0.628% with CRL-7250, -0.119% with KB-3-1 and 0.929% in the assay with NIH3T3. For the same compound, the call in the assay on HEK293 and in the assay with HaCat was inactive.

Consider `FC(F)(F)c1cc(C(F)(F)F)c2ccc3nc(-c4nnco4)cn3c2n1`, for which the outcome in the assay with CRL-7250, in the assay with HEK293, in the assay on HaCat and with NIH3T3 was inactive. The max response in the assay on KB-3-1 was -10%.

Consider `CC1(C)CC[C@]2(C(=O)O[C@@H]3O[C@H](CO)[C@@H](O)[C@H](O)[C@H]3O)CC[C@]3(C)C(=CCC4[C@@]5(C)C[C@@H](O)[C@H](O)[C@@](C)(CO)C5CC[C@]43C)C2C1` (stereo not given in full), for which the max response in the assay with CRL-7250 was 1.73%; with NIH3T3 it was -1.65%. Moreover, the call in the assay on HEK293, in the assay with HaCat and with KB-3-1 was inactive.

As to `CC1CC(O)CC(C)(C)C1(O)CCO` (stereo not given), the max response with CRL-7250 is -5.35%; in the assay with NIH3T3, 0.3%. Moreover, the outcome in the assay with HEK293, in the assay on HaCat and in the assay with KB-3-1 was inactive.

For the compound `CCNC(=O)CCC/C=C\C[C@@H]1[C@@H](/C=C/C(O)CCc2ccccc2)[C@@H](O)C[C@@H]1O` (stereo not given in full), the outcome with CRL-7250, in the assay on HEK293, with HaCat and with NIH3T3 was inactive. Besides, the max response in the assay with KB-3-1 is 9.15%.

Turning to `CNC(=O)c1ccc(Nc2ncc(C(F)(F)F)c(NCc3nccnc3N(C)S(C)(=O)=O)n2)cc1`, the Potency is 4.17 µM (active) with CRL-7250; 5.17 µM (active) with HEK293; 7.31 µM (active) and 2.95 µM (active) in the assay with HaCat; 11.6 µM (active) in the assay with KB-3-1; 14.6 µM (active) and 3.71 µM (active) in the assay with NIH3T3.

Turning to `C[C@]1(OC(=O)/C=C/c2ccccc2)C[C@H](O)[C@]2(O)C=CO[C@@H](O[C@@H]3O[C@H](CO)[C@@H](O)[C@H](O)[C@H]3O)C12` (stereo not given in full), the call in the assay with CRL-7250, with HEK293, in the assay on HaCat and in the assay with NIH3T3 was inactive. Further, the max response in the assay on KB-3-1 was 4.61%.

Consider `COc1cc(/C=C/C(=O)OC2CC3CCC2(C)C3(C)C)ccc1O` (stereo not given), for which the call in the assay with CRL-7250, in the assay on HEK293 and in the assay with NIH3T3 was inactive. In addition, the max response with HaCat is -0.121%; in the assay on KB-3-1 it was 9.6%.

Take `C=C1C2=CC(O)C(C)C1(C)CC/C(C)=C/CCC1(C)OC1C2=O` (stereo not given): the values for the max response in the assay with CRL-7250 and with HaCat were -9.54% and 1.13%, respectively. Besides, the result with HEK293, with KB-3-1 and in the assay with NIH3T3 was inactive.

Turning to `C[C@@H]1O[C@@H](O[C@H]2[C@H](OC(=O)C34CCC(C)(C)CC3C3=CCC5C6(C)CC(O)C(O[C@@H]7O[C@H](CO)[C@@H](O)[C@H](O)[C@H]7O)C(C)(C(=O)O)C6CCC5(C)C3(CO)CC4)O[C@H](C)[C@H](O)[C@@H]2O)[C@H](O)[C@H](O)[C@H]1O[C@@H]1OC[C@@H](O)[C@H](O)[C@H]1O` (stereo not given in full), the max response in the assay on CRL-7250 is -4.64%; with HaCat it was 3.66%; in the assay on NIH3T3, 2.3%. Moreover, the call in the assay with HEK293 and in the assay on KB-3-1 was inactive.

As for `CCC[C@@H]1C[C@@H](C(=O)N[C@H](C(C)Cl)[C@H]2O[C@H](SC)[C@H](O)[C@@H](O)[C@H]2O)N(C)C1` (stereo not given in full), the max response with CRL-7250 was -2.55%; in the assay with HaCat, 1.16%; in the assay with KB-3-1, 7.07%; in the assay on NIH3T3 it was 3.25%. Besides, the result in the assay with HEK293 was inactive.

In the case of `COc1c2c(c(C)c3c1C(=O)OC3)OC1(C)CC(O)C3(O)C(C)(C)OC(=O)CCC3(C)C1C2` (stereo not given), the max response with CRL-7250 is -8.09%; in the assay with KB-3-1, 8.81%. Further, the call in the assay with HEK293, in the assay with HaCat and with NIH3T3 was inactive.

These data come from PubChem BioAssay (NCATS).
